Screening data (PubChem BioAssay)
BAZ2B block – blocks human BAZ2B | AID 504333 | Potency, µM (doses to about 114 µM), for the others: top-dose activity change, negative = inhibition, most hits filed as inhibitors | AlphaScreen BAZ2B-H3K14Ac peptide displacement | hit rate 4.4% among 360,000; note: % is set by controls: 0 for no effect and ±100 for the full control effect; nearly all actives have a fitted effect of over 60% in size
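Complex of BAZ2B and biotin-H3K14Ac (50 nM apiece) forms over 30 min at RT, then faces library compounds up to 110 uM for another 30 min; AlphaScreen beads added, 20 min dark incubation, luminescence read.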
G9a inh – inhibitors of human histone lysine methyltransferase G9a; AID 504332; hit rate 8.8% among 350,000; Potency, µM (doses to about 102 µM), without a hit: top-dose activity, negative = inhibition, hits mostly inhibitors; G9a H3K9 monomethylation, AlphaScreen, 2 h; note: % is set by controls: 0 for no effect and ±100 for the full control effect; nearly all actives have a fitted effect of over 75% in size
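Step 1: enzyme (final 20 nM) with compound, 15 min RT. Step 2: substrate peptide 500 nM and SAM 20 uM, 2 h RT. Step 3: anti-H3K9me1 antibody and AlphaScreen beads, 10 min, then plate read.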
JMJD2A Tudor inh – blocks the human JMJD2A Tudor domain | Potency, µM (doses to about 114 µM), for inactives: at the top dose activity change, negative = inhibition, usual class: inhibitors | AlphaScreen JMJD2A-Tudor / H3K4me3 peptide binding | hit rate 4.4% among 390,000 | AID 504339; note: % is set by controls: 0 for no effect and ±100 for the full control effect; nearly all actives have a fitted effect of over 50% in size
L3MBTL1 block – inhibitors of human L3MBTL1 | Potency, µM (series often up to 57.1 µM), inactives show at the top dose activity, negative = inhibition, most hits filed as inhibitors | AID 485360 | hit rate 0.66% among 230,000 | Q9Y468 | AlphaScreen L3MBTL1–H3K9me1 peptide binding; note: % is set by controls: 0 for no effect and ±100 for the full control effect; nearly all actives have a fitted effect of over 60% in size
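AlphaScreen proximity signal between nickel-chelate acceptor and streptavidin donor beads (final 10 ug/mL) reports binding of 50 nM L3MBTL1 to 75 nM biotin-H3 K9me1 peptide; complex incubated with compounds 30 min at room temperature; cefsulodin titration as control.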
HP1b binding inh – blocks HP1-beta chromodomain binding to methylated histone tails | P83916 | AlphaScreen HP1-beta / biotin-H3K9me3 peptide binding | Potency, µM (titrated, usually from 114 µM), inactives show top-dose activity change, negative = inhibition, hits mostly inhibitors | hit rate 0.56% among 390,000 | AID 540317; note: nearly all actives have a fitted effect of over 70% in size
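AlphaScreen: HP1-beta (50 nM) preformed 30 min with biotin-H3(1-18)K9me3 peptide (50 nM) in PBS pH 7.4, 0.01% Tween-20. Compound added for 30 min at RT, then streptavidin donor/nickel chelate acceptor beads (10 ug/mL) for 30 min.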
* hit, by the source's call; [ ] = another dose, or the depositor's remark. A selection: hits, their analogues and other compounds. The true share with any hit is near 11%. Calls come from the whole dose curve; as a rule, active = well fitted inhibition curve with a large enough effect; inconclusive = small, poorly fitted or top-dose-only effect; inactive = no such curve, though single readings can be large or run the other way. Potency is the fitted concentration of half-maximal effect.

For Cc1sc2ncn(CC(=O)N(C)c3ccc(C(C)C)cc3)c(=O)c2c1S(=O)(=O)N1CCC(C)CC1 the results were BAZ2B block -15.6%, G9a inh -31.6%[59 µM], JMJD2A Tudor inh -28.0% and HP1b binding inh 11.0%.
For Fc1cccc(/C=N/Nc2ccc(Cl)nn2)c1 the results were BAZ2B block inconclusive, G9a inh 4.5%[0.501 µM], JMJD2A Tudor inh -25.0% and HP1b binding inh 2.0%.
For CCCOCC(O)CC(Cc1ccccc1)C(=O)NN (configuration not stated) the results were BAZ2B block -0.3%, G9a inh -1.4%, JMJD2A Tudor inh -11.6% and HP1b binding inh 31.6%.
`CCC1CCc2[nH]nc(C(=O)O)c2C1` (configuration not stated) gave BAZ2B block inconclusive, G9a inh 25.1µM*, JMJD2A Tudor inh 50.1µM* and HP1b binding inh 6.9%.
For COC(=O)c1cccnc1-n1c(=O)c2cccnc2n(CC(=O)Nc2cccc(C)c2)c1=O the results were BAZ2B block 5.5%, G9a inh 19.2%[59 µM], JMJD2A Tudor inh -9.6% and HP1b binding inh 62.1%.
Screening CN1CCN(c2ccc(S(=O)(=O)N3CCCCC3)cc2NC(=O)COc2cccc(Cl)c2)CC1 returned BAZ2B block inconclusive, G9a inh 39.8µM*, JMJD2A Tudor inh inconclusive, L3MBTL1 block -7.1% and HP1b binding inh -35.8%.
Screening Cc1cccc(NC(=O)CSc2nc3n[nH]c(C)c3c(=N)n2-c2cccc(Cl)c2)c1 returned BAZ2B block 3.7%, G9a inh 3.3%[59 µM], JMJD2A Tudor inh -6.4% and HP1b binding inh 36.9%.
CCOc1cc(CNc2ccc3[nH]c(=O)[nH]c3c2)ccc1OCC(=O)NC(C)(C)C was read as BAZ2B block -4.6%, G9a inh 5.01µM*, JMJD2A Tudor inh -30.7%, L3MBTL1 block -0.1% and HP1b binding inh -11.0%.
COC(=O)c1sc(S(=O)(=O)NCC(=O)O)c(C(=O)OC)c1C was read as BAZ2B block inconclusive, G9a inh 70.8µM*, JMJD2A Tudor inh -1.4%, L3MBTL1 block 4.1% and HP1b binding inh 7.7%.
Screening N#Cc1c(Nc2ccccc2Cl)s[nH]c1=O returned BAZ2B block -4.3%, JMJD2A Tudor inh -16.1%, L3MBTL1 block 51.5% and HP1b binding inh 30.4%.
Screening Cc1cc(C)nc(-n2nc(C)c(Sc3ccc(F)cc3)c2N)n1 returned BAZ2B block -3.7%, G9a inh 50.1µM*, JMJD2A Tudor inh inconclusive, L3MBTL1 block -8.5% and HP1b binding inh 29.1%.
`COc1ccc(S(=O)(=O)N2CCN(C(=O)/C=C/c3ccco3)CC2)cc1` gave BAZ2B block -28.0%, G9a inh 25.1µM*, JMJD2A Tudor inh -35.0%, L3MBTL1 block -3.2% and HP1b binding inh 1.1%.
Cc1cc(SCC(=O)OCC(=O)NC(C)c2ccccc2)c(C)cc1Br (configuration not stated) was read as BAZ2B block 2.2%, G9a inh 52.9%[59 µM], JMJD2A Tudor inh 23.8%, L3MBTL1 block 19.7% and HP1b binding inh 69.2%.
For COc1cccc(N2CCN(C(=O)c3ccc4ccccc4c3)CC2)c1 the results were BAZ2B block -2.0%, G9a inh 50.1µM*, JMJD2A Tudor inh inconclusive, L3MBTL1 block -12.8% and HP1b binding inh -20.0%.
O=C(NCC1CCN(c2ccc(S(=O)(=O)N3CCOCC3)cc2)CC1)c1cccc(Cl)c1 was read as BAZ2B block 56.2µM*, G9a inh -17.6%, JMJD2A Tudor inh -16.6% and HP1b binding inh 10.8%.
`CC(=O)Nc1nonc1-c1nnc(SCC(=O)Nc2cc(C)ccc2C)n1-c1ccccc1` gave BAZ2B block -36.9%, G9a inh 11.5%[59 µM], JMJD2A Tudor inh -1.0% and HP1b binding inh 50.0%.
Screening CCn1c(SCC(=O)N2CCN(c3ccc(Cl)cc3)CC2)nc2ccccc2c1=O returned BAZ2B block 50.1µM*, G9a inh 2µM*, JMJD2A Tudor inh -31.5%, L3MBTL1 block 1.3% and HP1b binding inh -18.9%.
Screening O=C1C([N+](=O)[O-])=C(O)c2cccc3cccc1c23 returned BAZ2B block 44.7µM* and G9a inh 1.26µM*.
COc1ccccc1N1CCN(C(=O)c2cc(-c3ccc(C)c(F)c3)on2)CC1 was read as BAZ2B block -4.1%, G9a inh inconclusive, JMJD2A Tudor inh -12.6% and HP1b binding inh 39.1%.
CC(=O)NCCCN(Cc1ccc(Cl)c(Cl)c1)c1ccc(Br)cn1 was read as JMJD2A Tudor inh -17.0% and HP1b binding inh 20.0%.
For Cc1ccc(S(=O)(=O)N(C)CCN(C)c2nc(-c3cccs3)nc3ccccc23)cc1 the results were JMJD2A Tudor inh -6.8% and HP1b binding inh 21.0%.
Screening COc1cc(CNCc2ccco2)ccc1OCc1ccccc1 returned BAZ2B block inconclusive, G9a inh 35.5µM*, JMJD2A Tudor inh 3.98µM*, L3MBTL1 block -1.1% and HP1b binding inh inconclusive.
For CN(C)S(=O)(=O)c1ccc(-c2csc(N/N=C/c3ccc(O)cc3)n2)cc1 the results were BAZ2B block inconclusive, G9a inh 22.4µM*, JMJD2A Tudor inh inconclusive, L3MBTL1 block -11.4% and HP1b binding inh -1.9%.
`CC(C)(C)NC(=O)NC(=O)CSc1nnc(COc2ccccc2Cl)o1` gave BAZ2B block -35.9%, G9a inh inconclusive, JMJD2A Tudor inh -12.5% and HP1b binding inh 23.1%.
Screening CC(C)(C)OC(=O)N1CCC(c2c(C(=O)NC3CCCCC3)cnn2-c2cccc(Cl)c2)CC1 returned BAZ2B block 4.5%[57.1 µM], G9a inh -10.8%[59 µM], JMJD2A Tudor inh -32.4% and HP1b binding inh -7.3%.
Cc1ccc(C)c(N2CCN(C(=O)CCS(=O)(=O)c3cc(Br)cc4c3N(C(=O)C3CC3)CC4)CC2)c1 was read as BAZ2B block -13.6%, G9a inh -7.9%[59 µM], JMJD2A Tudor inh -27.4% and HP1b binding inh 7.8%.
`O=c1[nH][nH]c(=S)n1C1CCCCC1` gave BAZ2B block 25.1µM*, G9a inh 1.12µM*, JMJD2A Tudor inh 2.51µM*, L3MBTL1 block 3.5% and HP1b binding inh 3.55µM*.
For Cc1ccccc1-c1cc(C(=O)NCc2cccc(Br)c2)nn1CC1CC(c2cccc([N+](=O)[O-])c2)=NO1 (configuration not stated) the results were JMJD2A Tudor inh -27.3%, L3MBTL1 block -9.3% and HP1b binding inh 16.2%.
`C/C(=N\N=c1/sc2ccccc2n1C)c1ccc(N2CCOCC2)cc1` gave BAZ2B block -34.6%, G9a inh 7.94µM*, JMJD2A Tudor inh -23.7%, L3MBTL1 block -26.4% and HP1b binding inh -19.3%.
For Cc1cc(C)c(NC(=O)Cn2c(=O)n(CCc3ccccc3)c(=O)c3ccccc32)c(C)c1 the results were BAZ2B block 0.9%, G9a inh 3.9%[59 µM], JMJD2A Tudor inh 0.0% and HP1b binding inh 33.1%.
For CC1CN(C(=O)COc2ccc3ccccc3c2)CC(C)O1 (configuration not stated) the results were JMJD2A Tudor inh 0.0%, L3MBTL1 block -2.0% and HP1b binding inh 25.8%.
Screening O=C(/C=C1\NC2(CCCC2)Cc2ccccc21)N1CCOCC1 returned BAZ2B block inconclusive, G9a inh 31.6µM*, JMJD2A Tudor inh 50.1µM*, L3MBTL1 block -5.2% and HP1b binding inh -16.8%.
